High-throughput results deposited in PubChem BioAssay by National Center for Advancing Translational Sciences (NCATS).
ALDH1A1 inh: blocks purified human ALDH1A1 activity. P00352. AID 1030. Purified ALDH1A1, NADH fluorescence, propionaldehyde substrate. actives 7.3% (n = 220,000). Potency, µM (doses to about 75.3 µM), without a hit: at the top dose activity, negative = inhibition, most hits filed as inhibitors; active = well fitted inhibition curve with a large enough effect, not every such curve was filed as active; inconclusive = small, poorly fitted or top-dose-only effect, or another doubt; inactive = no such curve, though single readings can be large or run the other way;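 note: potency is the fitted concentration of half-maximal effect; plate controls were no enzyme wells and a reference inhibitor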
Target sequence (P00352 whole entry, looked up): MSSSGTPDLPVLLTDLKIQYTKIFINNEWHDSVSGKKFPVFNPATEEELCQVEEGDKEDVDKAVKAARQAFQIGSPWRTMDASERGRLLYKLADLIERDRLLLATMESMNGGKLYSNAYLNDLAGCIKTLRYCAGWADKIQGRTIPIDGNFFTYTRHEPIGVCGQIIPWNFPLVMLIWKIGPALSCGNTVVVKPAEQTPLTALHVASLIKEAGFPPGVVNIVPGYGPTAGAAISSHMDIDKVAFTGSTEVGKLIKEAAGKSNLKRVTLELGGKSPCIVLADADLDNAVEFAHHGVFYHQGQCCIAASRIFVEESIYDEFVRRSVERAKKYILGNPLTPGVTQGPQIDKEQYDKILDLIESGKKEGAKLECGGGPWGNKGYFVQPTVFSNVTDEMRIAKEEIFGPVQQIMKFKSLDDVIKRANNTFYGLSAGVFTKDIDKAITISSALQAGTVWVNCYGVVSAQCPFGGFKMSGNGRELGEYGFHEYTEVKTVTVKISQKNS
HPGD inh: HPGD (human) dehydrogenase inhibition; Potency, µM, without a hit: at the top dose activity change, negative = inhibition, usual class: inhibitors; actives 4.3% (n = 150,000); purified HPGD, NADH fluorescence kinetic, PGE2 substrate; P15428; active = well fitted inhibition curve with a large enough effect, not every such curve was filed as active; inconclusive = small, poorly fitted or top-dose-only effect, or another doubt; inactive = no such curve, though single readings can be large or run the other way; note: potency is the fitted concentration of half-maximal effect; % is set by controls: 0 for no effect and ±100 for the full control effect
Target sequence (P15428 whole entry, looked up): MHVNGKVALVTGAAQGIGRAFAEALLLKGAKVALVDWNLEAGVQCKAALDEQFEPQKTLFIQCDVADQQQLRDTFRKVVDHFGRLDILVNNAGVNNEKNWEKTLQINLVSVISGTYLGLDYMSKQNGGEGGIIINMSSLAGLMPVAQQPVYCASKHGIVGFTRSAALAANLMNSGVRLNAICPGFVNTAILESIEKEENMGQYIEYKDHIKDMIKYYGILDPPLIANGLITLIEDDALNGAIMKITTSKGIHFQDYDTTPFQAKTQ
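NADH formation kinetics: reaction with 30 uM PGE2 and 1 mM NAD+ (final), 20 nM enzyme, Tris-HCl pH 8 with Tween 20, after 15 min compound preincubation at room temperature. Fluorescence change, last versus first of five reads.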
CBFb-RUNX1 inh: CBF-beta/RUNX1 interaction disruption; Q01196+Q13951; 230,000 tested, under 10 active; Potency, µM (titrated, usually from 59.8 µM), inactives show top-dose activity, negative = inhibition, actives largely listed as inhibitors; AlphaScreen CBFb-His/RUNX1-biotin binding, biochemical; note: % of control where 0% means no effect
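Room-temperature protein-protein interaction test with 30 nM each of His-tagged CBF-beta and biotinylated RUNX1, 15 min with compound, then 90 min with nickel plus streptavidin beads. Signal read in AlphaScreen mode.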
HTT ATP protect: Huntington cell model cytoprotection by ATP luminescence. AID 1471. PC12 HTT-Q103 induced, cytoprotection, ATP luminescence, 40 h. actives 0.14% (n = 230,000). Potency, µM (series often up to 56.4 µM), without a hit: cytoprotection (ATP increase), usual class: activators; note: potency is the fitted concentration of half-maximal effect; % of control where 0% means no effect; nearly all actives have a fitted effect of over 45% in size
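Cells were plated at 1500 per well in phenol red-free DMEM with 5% equine and 5% calf serum. Tebufenozide (100 nM final) and compounds were added, then ATPlite reagent, and luminescence was read.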
PNC assembly inh: perinucleolar compartment assembly inhibition. PC3M PTB-GFP, PNC prevalence imaging, 16 h; hits give low values. activity change (PNC), negative = inhibition, % at 10 µM. actives 3.1% (n = 140,000);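 active = readout at or below -70, meaning at least 70% loss of cells showing the perinucleolar compartment, a nuclear body marking cancer cells; inconclusive = readout between -30 and a set limit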;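 note: plate controls were DMSO wells for no effect and camptothecin positive control wells for full effect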
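PC3M cells stably expressing PTB-GFP, 750–1000 cells/well, treated 16 h at 37 °C with compound (23 nl of library stock), in duplicate. After paraformaldehyde fixation and Hoechst stain, imaged at 20x; PNC prevalence scored by image analysis.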
HttQ103 aggreg: reduces HttQ103-GFP aggregates in PC12 cells; actives 1.1% (n = 220,000); PC12 HttQ103-GFP aggregates, Acumen cytometry, 40 h; Potency, µM (doses to about 46.1 µM), for the others: at the top dose activity change, negative = inhibition, most hits filed as inhibitors; AID 1688; note: potency is the fitted concentration of half-maximal effect; % is set by controls: 0 for no effect and ±100 for the full control effect; nearly all actives have a fitted effect of over 60% in size
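Steps: seed 1500 PC12 HTTQ103-GFP cells/well; add tebufenozide, 100 nM final; add compound titration; add ATPLite reagent; quantify GFP aggregates by laser scanning cytometry.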
Numbers without * were called inactive; ? = inconclusive; . = not tested or not shown; [ ] = remark or other dose. Shown are actives, neighbours in structure and some others; about 11% of the full set was active somewhere. Unless noted, calls come from the whole dose curve; as a rule, active = well fitted curve in the direction sought with a large enough effect; inconclusive = small, poorly fitted or top-dose-only effect, or another doubt; inactive = no such curve, though single readings can be large; an effect the other way counts as inactive or inconclusive.

SMILES	ALDH1A1 inh	HPGD inh	CBFb-RUNX1 inh	HTT ATP protect	PNC assembly inh	HttQ103 aggreg
Cc1ccc(C(=N)c2ccccc2Cc2cccc3ccccc23)c2ccccc12	3%[13.5 µM]	1%	.	-3%[10 µM]	.	.
CCCNC(=O)OC[C@@H]1O[C@H](CCO/N=C(\C)CCC(=O)OC[C@@H]2O[C@H](c3ccccc3)C=C[C@@H]2Oc2ccc(OC)cc2)C=C[C@@H]1Oc1ccc(OC)cc1	-2%[13.5 µM]	.	13%[13.1 µM]	?	.	.
CC(=O)c1ccc(NC(=O)C(C)Sc2ccccn2)cc1 (stereo not drawn)	?	.	-2%	0%	.	-13%[9.22 µM]
C[C@@H](C(=O)N[C@@H](CO)Cc1ccccc1)[C@H]1C[C@]1(C)[C@H](NC(=O)OCc1ccccc1)c1ccccc1	7.1µM*	-7%	7%	-8%	.	.
CCCC(=O)Nc1nc2c(OC)ccc(OC)c2s1	16µM*	-16%	-3%	-5%	22	-1%
CCn1c(=O)c(C(=O)Nc2ccccc2C)c(O)c2ccccc21	17%	?	1%	14%[10 µM]	-100*	1%
CCOC(=O)CSC1=C(C#N)C(c2ccccc2)C(C(C)=O)=C(C)N1 (stereo not drawn)	32µM*	-21%	-2%	12%	76	9%
O=C(CSC(=S)N1CCCCC1)Nc1nc(-c2ccccc2)c(-c2ccccc2)o1	-13%	-14%	0%	-12%	25	10%
CC1(Cn2ccnn2)[C@H](C(=O)O)N2C(=O)C[C@H]2S1(=O)=O (stereo partly drawn)	5%	1%	5%	-12%	.	-8%
Cc1cccc(NC(=O)CN2NS(=O)(=O)c3ccccc3C2=O)c1	10µM*	-13%	1%	0%	?	-1%
CCOc1ccc(CSCCNC(=S)Nc2ccccc2)cc1	3%	-10%	-6%	-2%[10 µM]	-92*	-6%
O=C(c1cccc(F)c1)N1CCC2(CC1)CN(c1ccccc1)C2	?	-8%	.	-104%	.	.
COc1ccccc1NS(=O)(=O)c1cc(NC(=O)c2ccc(Cl)nc2)ccc1Cl	25µM*	-25%	0%	33%[10 µM]	-7	25µM*
COc1ccccc1CNC(=O)CSc1cc(=O)n(C)c2ccccc12	3%	.	-3%	-20%	.	28%
O=[N+]([O-])c1cc(Cl)ccc1-c1nc(-c2ccccc2)no1	-5%	14µM*	?	2%[10 µM]	?	2%
Cc1cc(Nc2ccc(N=Nc3ccc(O)c4ncccc34)cc2)nc(C)n1	-9%[13.5 µM]	-2%	.	0%[10 µM]	.	.
N#CCCN(Cc1cccnc1)C(=S)NC(=O)c1ccc(S(=O)(=O)N2CCCC2)cc1	14µM*	.	4%	-6%[10 µM]	.	26%
C=CCn1c(SCC(=O)c2ccccc2)nnc1-c1ccc2c(c1)OCO2	25µM*	5.6µM*	-1%	-22%	-27	?
COC(=O)c1ccc2c(=O)[nH]c(CSc3nnc(C(F)(F)F)n3C)nc2c1	2%	-20%	-7%	21%[10 µM]	-4	11%
Cn1c(=O)c2c(nc(CN3CCc4ccccc4C3)n2Cc2ccc(F)cc2)n(C)c1=O	.	.	.	-15%[0.074 µM]	.	.
Oc1c(C(c2ccco2)N2CCOCC2)sc2ncnn12 (stereo not drawn)	14µM*	-24%	-1%	-18%	7	10%
O=C(CN1CCc2ccccc21)NC(=O)NCc1ccccc1	7.1µM*	.	-25%	-17%	.	-9%
O=C1c2ccccc2C(Nc2ccc(S(=O)(=O)N3CCOCC3)cc2)N1Cc1ccco1 (stereo not drawn)	-11%	-6%	-2%	-31%	?	-10%
CC(C)Cn1c(/C=N/Nc2nc3ccccc3[nH]2)nc2ccccc21	-4%	-15%	.	-40%[10 µM]	40	6.3µM*
Cn1nnc2cc(C(=O)N3CCCCCC3)ccc21	1%	3.2µM*	-5%	-33%[10 µM]	?	6%
SMILES	ALDH1A1 inh	HPGD inh	CBFb-RUNX1 inh	HTT ATP protect	PNC assembly inh	HttQ103 aggreg
CO[Si](CCCNCCC[Si](OC)(OC)OC)(OC)OC	2%	-6%	13%[21.7 µM]	-4%	.	.
N[C@@H](CSCc1ccc(I)cc1)C(=O)O	2%[13.5 µM]	-4%	.	12%[10 µM]	.	.
CCOc1ccc2nc(SCC(=O)N3CCCCCC3)c(C#N)cc2c1	?	-26%	7%	-32%	23	-1%
CC(=O)c1cccc(NC(=S)NNC(=O)c2ccc(C)c([N+](=O)[O-])c2)c1	?	.	-10%	-16%	.	?
CN1CCc2c(sc3nc(NN)n(Cc4ccccc4)c(=O)c23)C1	32µM*	.	?	0%[10 µM]	.	-17%[9.22 µM]
CC(=O)OCC(=O)[C@]1(O)C(OC(C)=O)CC2C3CCC4=CC(=O)C=C[C@@]4(C)[C@]3(F)C(O)C[C@]21C (stereo partly drawn)	7%	-4%	16%	-62%	.	.
Cc1ccc(-c2nn(C)c(=O)c3ccccc23)cc1S(=O)(=O)N1CCCC1	-11%	?	-1%	9%[10 µM]	-28	10%
O=C(NCc1ccco1)c1ccc(COc2ccc(Cl)cc2)cc1	-6%	-24%	-1%	-5%[10 µM]	-17	-10%
Cn1c(CCNC(=O)c2ccco2)nc2cc(NS(=O)(=O)c3ccccc3)ccc21	20µM*	-15%	-2%	9%	-20	-19%
CC1CCN(C(=O)c2ccc(S(=O)(=O)Cc3cccc(F)c3)c([N+](=O)[O-])c2)CC1	25µM*	-25%	1%	9%[10 µM]	7	?
CC(C)C[C@@H]1NC(=O)[C@H](C(C)C)NC(=O)c2cc([N+](=O)[O-])cc(I)c2NCC[C@@H](C(N)=O)NC1=O	28µM*	-14%	4%[2.36 µM]	.	50	12%
Cc1ccc(C(OCCN(C)C)c2cccc(C(F)(F)F)c2)cc1 (stereo not drawn)	6%	-10%	3%	-23%[10 µM]	-21	-9%
COc1ccc(S(=O)(=O)N(C)C)cc1NC(=O)Cc1c[nH]c2ccccc12	-17%	.	-22%	.	.	9%
Nc1nc2ccc(N3CCOCC3)cc2s1	1%	-1%	1%	-96%	?	11%
CC(C)N(Cc1nc(-c2ccccc2)no1)C(=O)CN(C)S(=O)(=O)c1ccccc1	?	-4%	7%	5%[0.074 µM]	?	10%
O=C(C1=NNCC1c1ccccc1)C1OC1c1ccccc1 (stereo not drawn)	.	.	-2%	18%[10 µM]	.	-4%[9.22 µM]
NC[C@@H]1O[C@@H](O[C@H]2[C@H](O)[C@H](O[C@@H]3O[C@H](CO)[C@@H](O)[C@H](N)[C@@H]3O)[C@@H](N)C[C@H]2N)[C@H](N)C[C@@H]1O	5%[20.9 µM]	1%	3%[21.7 µM]	-13%[40.3 µM]	.	-3%[20.6 µM]
CCN(CC)c1ccc(NC(=O)c2ccccc2)cc1S(=O)(=O)Nc1ccccc1OC	1µM*	1.8µM*	-15%	.	?	12%
CCN(CC)S(=O)(=O)c1ccc2c(c1)nc(CCC(=O)Nc1ccccc1Cc1ccccc1)n2CC	?	-2%	1%	7%	-7	13%
CCC(C)(C)NC(=O)Cn1c(-c2ccc(C)cc2)noc1=O	.	.	14%	-5%[10 µM]	.	-15%[9.22 µM]
CCCc1nc2oc3c(NCCOCCO)ncnc3c2c2c1COC(C)(C)C2	?	?	3%	-28%	-111*	-18%
O=C(NC(=S)Nc1ccccc1[N+](=O)[O-])c1ccccc1Cl	.	.	-24%	22%[10 µM]	.	33%[9.22 µM]
N#C/C(=C/c1ccc(N2CCCC2)c([N+](=O)[O-])c1)c1nc2ccccc2[nH]1	?	-17%	-6%	-36%	55	4%
COc1cccc2[nH]c(C(=O)NN)c(N)c12	28µM*	.	-3%	-10%[10 µM]	.	-3%[9.22 µM]
CCN1CCN(C(=S)c2ccc([N+](=O)[O-])cc2)CC1	?	25µM*	-2%	17%[10 µM]	11	-1%
